Measured values: PubChem BioAssay (Tox21)
Inconclusive results are not listed. Active and inactive are the calls of the source. Unless noted, the call rests on the fitted dose curve; in most records, active means well fitted curve in the direction sought with a large enough effect in the repeat runs; inconclusive means weak or mixed curves; inactive means no such curve, though single readings can be large; an effect the other way counts as inactive or inconclusive.

Tests used:
[1] = qHTS assay to identify small molecule agonists of the RXR signaling pathway - cell viability counter screen (AID 1159529);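 further: HEK 293T cells carrying an RXR-alpha UAS beta-lactamase reporter; nearly all actives have a fitted effect of over 50% in size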
How it was run: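 Counter screen: CellTiter-Glo luminescence. Cells: RXR-alpha-UAS-bla HEK 293T. Medium: 2% charcoal-stripped FBS. Treatment: 16 h, 37 C. Reagent incubation: 30 min, RT.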

[2] = qHTS assay to identify small molecule antagonists of the retinoic acid receptor (RAR) signaling pathway (AID 1159552; further: nearly all actives have a fitted effect of over 50% in size)
How it was run: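 Antagonism of retinol-induced RARE reporter activity was measured in C3RL4 cells. Exposure to compounds and 1 uM final retinol lasted 6 hr at 37 C, with luminescence as endpoint.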

[3] = qHTS assay to identify small molecule agonists of the retinoic acid receptor (RAR) signaling pathway (AID 1159553)
How it was run: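 Cell line C3RL4, RARE luciferase reporter. Treatment: compounds in DMSO, 6 hr, 37 C, 5% CO2, after overnight plating. Detection: luminescence, 30 min RT after reagent.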

[4] = qHTS assay to identify small molecule antagonists of the estrogen related receptor (ERR) signaling pathway from Tox21 library - cell viability counter screen (AID 1224834); further: nearly all actives have a fitted effect of over 30% in size
How it was run: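 Viability readout (CellTiter-Fluor fluorescence, 30 min at 37 C) multiplexed with the ERR assay; cells treated 17.5 h at 37 C with compounds delivered in DMSO.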

[5] = biological target: Luciferin 4-monooxygenase (Photinus pyralis) (UniProt P08659); assay: qHTS assay to identify small molecule inhibitors of firefly luciferase (AID 1224835); further: nearly all actives have a fitted effect of over 25% in size
Chain of Luciferin 4-monooxygenase (Photinus pyralis) (P08659 whole entry, looked up): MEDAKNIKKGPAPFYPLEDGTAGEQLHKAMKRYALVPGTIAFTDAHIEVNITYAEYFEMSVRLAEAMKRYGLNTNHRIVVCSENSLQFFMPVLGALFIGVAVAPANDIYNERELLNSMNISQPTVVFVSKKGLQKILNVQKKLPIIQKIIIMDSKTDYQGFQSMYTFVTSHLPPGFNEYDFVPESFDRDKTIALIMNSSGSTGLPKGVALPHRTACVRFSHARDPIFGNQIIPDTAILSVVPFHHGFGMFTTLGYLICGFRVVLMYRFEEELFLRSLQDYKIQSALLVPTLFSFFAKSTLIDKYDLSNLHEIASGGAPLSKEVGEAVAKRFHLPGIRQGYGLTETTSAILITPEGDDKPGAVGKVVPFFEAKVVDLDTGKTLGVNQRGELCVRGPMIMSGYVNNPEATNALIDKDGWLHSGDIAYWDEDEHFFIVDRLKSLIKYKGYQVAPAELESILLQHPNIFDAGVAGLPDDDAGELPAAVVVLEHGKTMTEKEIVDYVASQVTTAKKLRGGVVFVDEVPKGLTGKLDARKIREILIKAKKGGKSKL
How it was run: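 Quantitative HTS format; KM concentrations of both substrates. Purified P. pyralis FLuc activity quantified from luminescence images.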

[6] = qHTS assay to identify small molecule agonists of the constitutive androstane receptor (CAR) signaling pathway - cell viability counter screen (AID 1224836); further: nearly all actives have a fitted effect of over 45% in size
How it was run: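 Double-stable HepG2 hepatoma cells (hCAR plus CYP2B6-2.2kb) are treated for 23 h at 37 C with test compounds in 15-point concentration series. PK11195 at 0.75 uM final is co-added. Cell viability is quantified by CellTiter-Fluor.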

[7] = qHTS assay to identify small molecule antagonists of the constitutive androstane receptor (CAR) signaling pathway - cell viability counter screen (AID 1224837); further: nearly all actives have a fitted effect of over 45% in size
How it was run: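 Fluorescence from CellTiter-Fluor served as the viability signal. Human hepatoma HepG2 cells stably bearing hCAR and CYP2B6-2.2kb received compound plus CITCO (50 nM final) for 23 hr.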

[8] = biological target: Nuclear receptor subfamily 1 group I member 3 (Homo sapiens) (UniProt Q14994); assay: qHTS assay to identify small molecule antagonists of the constitutive androstane receptor (CAR) signaling pathway (AID 1224838);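 further: HepG2 cells stably expressing hCAR with CYP2B6 luciferase reporter stimulated by CITCO; nearly all actives have a fitted effect of over 40% in size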
Chain of Nuclear receptor subfamily 1 group I member 3 (Homo sapiens) (Q14994 whole entry, looked up): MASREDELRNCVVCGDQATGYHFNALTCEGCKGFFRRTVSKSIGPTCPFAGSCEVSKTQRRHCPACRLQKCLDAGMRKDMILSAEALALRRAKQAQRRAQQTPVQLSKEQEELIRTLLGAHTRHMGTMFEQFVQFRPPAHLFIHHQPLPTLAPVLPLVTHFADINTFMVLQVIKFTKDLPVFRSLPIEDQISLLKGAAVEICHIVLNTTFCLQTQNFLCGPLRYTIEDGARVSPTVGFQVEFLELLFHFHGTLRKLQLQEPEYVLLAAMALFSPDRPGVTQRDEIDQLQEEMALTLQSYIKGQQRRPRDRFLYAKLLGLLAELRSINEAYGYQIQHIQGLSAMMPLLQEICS
How it was run: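 Quantitative HTS in double-stable HepG2-CYP2B6-hCAR cells. After 4 h plating, cells get compound (15 concentrations) and CITCO at 50 nM final, incubate 24 h at 37 C, then ONE-Glo luminescence is read.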

[9] = biological target: Nuclear receptor subfamily 1 group I member 3 (Homo sapiens) (UniProt Q14994); assay: qHTS assay to identify small molecule agonists of the constitutive androstane receptor (CAR) signaling pathway (AID 1224839);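 further: HepG2 cells stably carrying human CAR and a CYP2B6 luciferase reporter; nearly all actives have a fitted effect of over 15% in size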
How it was run: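 Readout: firefly luciferase luminescence via ONE-Glo. System: HepG2 double-stable for hCAR and CYP2B6-2.2kb. Conditions: 15-point compound titration, PK11195 at 0.75 uM final, 24 h incubation.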

[10] = biological target: Thyrotropin receptor (Homo sapiens) (UniProt P16473); assay: qHTS assay to identify small molecule agonists of the thyroid stimulating hormone receptor (TSHR) signaling pathway (AID 1224843; calls by dose curve; further: nearly all actives have a fitted effect of over 45% in size)
Chain of Thyrotropin receptor (Homo sapiens) (P16473 whole entry, looked up): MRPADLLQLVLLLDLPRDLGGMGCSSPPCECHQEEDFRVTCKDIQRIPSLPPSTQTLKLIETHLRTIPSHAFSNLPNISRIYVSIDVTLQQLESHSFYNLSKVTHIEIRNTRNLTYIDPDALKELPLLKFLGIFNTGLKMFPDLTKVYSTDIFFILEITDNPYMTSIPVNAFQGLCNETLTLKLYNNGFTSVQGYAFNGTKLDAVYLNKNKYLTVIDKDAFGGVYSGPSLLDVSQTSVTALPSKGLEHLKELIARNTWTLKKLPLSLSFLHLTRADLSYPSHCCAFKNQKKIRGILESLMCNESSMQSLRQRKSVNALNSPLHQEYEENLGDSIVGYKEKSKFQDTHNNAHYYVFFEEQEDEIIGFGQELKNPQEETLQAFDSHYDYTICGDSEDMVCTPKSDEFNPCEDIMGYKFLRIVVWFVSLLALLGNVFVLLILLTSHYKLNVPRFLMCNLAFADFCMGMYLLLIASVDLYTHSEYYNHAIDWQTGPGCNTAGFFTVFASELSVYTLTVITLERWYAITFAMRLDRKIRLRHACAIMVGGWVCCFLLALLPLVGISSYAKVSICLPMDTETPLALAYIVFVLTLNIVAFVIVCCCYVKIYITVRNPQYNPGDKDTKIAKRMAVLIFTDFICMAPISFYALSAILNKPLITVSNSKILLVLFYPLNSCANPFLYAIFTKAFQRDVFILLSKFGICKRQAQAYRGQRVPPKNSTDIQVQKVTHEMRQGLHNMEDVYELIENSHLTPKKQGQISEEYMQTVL
How it was run: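 TSHR-expressing HEK293 cells (800 per well) were exposed to compounds for 30 min at room temperature. cAMP was then detected by HTRF competition with cAMP-d2 and anti-cAMP cryptate, read after 1 h at room temperature. Fifteen concentrations, triplicate.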

[11] = qHTS assay to identify small molecule agonists of the hypoxia (HIF-1) signaling pathway - cell viability counter screen (AID 1224844; calls by dose curve; further: nearly all actives have a fitted effect of over 50% in size)
How it was run: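 Luminescent ATP content (CellTiter-Glo, 30 min, room temperature) served as the viability measure in HRE-bla ME-180 cells exposed to compounds for 17 hrs in low-serum medium (0.5% dialyzed FBS).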

[12] = qHTS assay to identify small molecule agonists of H2AX (AID 1224845; active means well fitted activation curve with a large enough effect in the signal ratio in the repeat runs, not every such curve was filed as active; the % refers to the signal ratio)
How it was run: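 Wild-type CHO-K1 cells plated overnight, then exposed 3 hr at 37C to compounds at 15 concentrations (0.76% DMSO). Lysed, then HTRF anti-pH2AX(S139)-cryptate/anti-H2AX-d2 detection after 24 hr at room temperature; emissions 665 and 620 nm.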

[13] = qHTS assay to identify small molecule agonists of the hypoxia (HIF-1) signaling pathway (AID 1224846; active means well fitted activation curve with a large enough effect in the signal ratio in the repeat runs, not every such curve was filed as active; the % refers to the signal ratio)
How it was run: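 Measured by blue/green FRET after loading CCF4-AM: beta-lactamase expressed from a hypoxia response element in ME-180 cells. Test agents were delivered in DMSO and left 17 hrs; cells had been plated 5 hrs earlier in low-serum (0.5% dialyzed FBS) medium.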

[14] = qHTS assay to identify small molecule agonists of H2AX - cell viability counter screen (AID 1224847; calls by dose curve; further: top concentration of the series differs between compounds; nearly all actives have a fitted effect of over 30% in size)
How it was run: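 For this counter screen, overnight-attached CHO-K1 cells received test compounds (15 concentrations, 0.76% DMSO final); 3 hr later at 37C, CellTiter-Glo reagent was added and luminescence recorded after 30 min at room temperature.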

[15] = qHTS RealTime-Glo MT Cell Viability Assay in HepG2 cells - 24 hour (AID 1224867); further: nearly all actives have a fitted effect of over 50% in size
How it was run: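 Real-time, nonlytic viability: 600 HepG2 cells/well mixed with NanoLuc enzyme plus prosubstrate; 5 h settle, compound (DMSO) added by pintool; luminescence monitored over 40 h at 37 C.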

[16] = qHTS assay to identify small molecule antagonists of the estrogen related receptor signaling pathway with the pleiotropic PPARgamma coactivator (PGC) from Tox21 10K library - cell viability counter screen (AID 1224840; active means well fitted cell-killing curve with a large enough effect in the repeat runs, not every such curve was filed as active; further: nearly all actives have a fitted effect of over 40% in size)
How it was run: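 Compounds in DMSO, alongside positive and negative controls, were pinned onto PGC/ERR cells (2,000 per well). Exposure lasted 17.5 hours at 37 C, followed by a 30-minute CellTiter-Fluor incubation and fluorescence reading.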

[17] = qHTS assay to identify small molecule agonists of the estrogen related receptor (ERR) signaling pathway from Tox21 library (AID 1224849; calls by dose curve; further: nearly all actives have a fitted effect of over 15% in size); conditions: ERR reporter cell line, ONE-Glo luciferase, 18 h; at 92.4 µM (top of the series) unless noted
How it was run: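 We plated ERR reporter cells, waited 6 h, added compounds in DMSO by pin tool and incubated them 18 h at 37 C. ONE-Glo was then added and luminescence read after 30 min.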

[18] = qHTS assay to identify small molecule antagonists of the estrogen related receptor signaling pathway with the pleiotropic PPARgamma coactivator (PGC) from Tox21 10K library (AID 1224841; call rule not given here)
How it was run: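 Compound exposure ran 18 hours at 37 C in PGC/ERR cells (2,000/well) that had first rested 6 hours in a 37 C/5% CO2 incubator. Luciferase activity was then detected with One-Glo after a 30-minute room-temperature step.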

[19] = qHTS assay to identify small molecule antagonists of the estrogen related receptor (ERR) signaling pathway from Tox21 library (AID 1224848); further: nearly all actives have a fitted effect of over 50% in size
How it was run: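 Cells: ERR line, 2,000/well; 6 h preincubation 37 C/5% CO2. Cpd in DMSO via pin tool; 18 h, 37 C. ONE-Glo, 30 min RT, luminescence.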
On the % scale 0 is the no-effect control and ±100 the full control effect.

O=C1c2ccccc2C(=O)c2cc(Cl)ccc21
inactive: activity change, negative = cytotoxicity [1] 5.38% [at 6.97 µM] | activity, negative = inhibition [2] 30% [at 8.39 µM] | activation [3] 2.57% [at 8.36 µM] | viability change, negative = cytotoxic [4] 1.32% [at 8.39 µM] | activity change, negative = inhibition [5] 0.579% [at 10.5 µM] | viability change, negative = cytotoxic [6] -1.2% [at 8.39 µM] | activity change, negative = cytotoxicity [7] 2.26% [at 8.39 µM] | activity, negative = inhibition [8] 54.9% [at 8.39 µM] | activation [9] 8.38% [at 8.39 µM] | activation [10] -6.72% [at 8.39 µM] | activity change, negative = cytotoxicity [11] 10.7% [at 6.97 µM] | activation (H2AX phosphorylation) [12] 2.59% [at 14 µM] | activation [13] -0.0803% [at 7.01 µM] | activity change, negative = cytotoxicity [14] 4.41% [at 14 µM] | activity change, negative = cytotoxicity [15] -1.65% [at 6.97 µM]

CC(Oc1cc(Cl)ccc1Cl)C(=O)O (stereo unspecified)
inactive: outcome [1] | outcome [2] | Potency [3] | outcome [4] | Potency [5] | outcome [6] | outcome [7] | Potency [8] | Potency [9] | outcome [11] | outcome [12] | outcome [13] | outcome [14] | outcome [15]

CC(C)=CCC/C(C)=C/COC=O
inactive: outcome [1] | outcome [2] | Potency [3] | outcome [4] | Potency [5] | outcome [6] | outcome [7] | Potency [8] | Potency [9] | outcome [16] | outcome [11] | outcome [12] | outcome [13] | outcome [15]

CC(O)COC(C)(C)C (stereo unspecified)
inactive: outcome [1] | outcome [2] | Potency [3] | outcome [4] | Potency [5] | outcome [6] | outcome [7] | Potency [9] | outcome [16] | outcome [10] | outcome [11] | outcome [12] | outcome [13] | outcome [15]

Cc1cccc(Cl)c1
inactive: outcome [1] | outcome [2] | Potency [3] | outcome [4] | Potency [5] | outcome [6] | outcome [7] | Potency [9] | outcome [10] | outcome [12] | outcome [13] | outcome [14] | outcome [15]

Cc1ccc(C)c([N+](=O)[O-])c1
inactive: outcome [1] | outcome [2] | Potency [3] | outcome [4] | Potency [5] | outcome [6] | Potency [8] | Potency [9] | outcome [16] | outcome [11] | outcome [12] | outcome [13] | outcome [15]

CC1CCc2c(N3CCC(O)CC3)c(F)cc3c(=O)c(C(=O)O)cn1c23 (stereo unspecified)
inactive: outcome [1] | outcome [2] | Potency [3] | outcome [4] | Potency [5] | outcome [6] | outcome [7] | Potency [9] | outcome [16] | outcome [10] | outcome [11] | outcome [12] | outcome [13] | outcome [14] | activity change, positive = activation [17] -17.9% [at 42.5 µM] | outcome [15]

OCC1(CO)COCOC1
inactive: outcome [1] | outcome [2] | Potency [3] | outcome [4] | Potency [5] | outcome [6] | Potency [9] | outcome [16] | outcome [10] | outcome [11] | outcome [12] | outcome [13] | outcome [14] | outcome [15]

COc1cc2c(cc1OC)C(=O)C(CC1CCN(Cc3ccccc3)CC1)C2 (stereo unspecified)
inactive: outcome [1] | outcome [2] | Potency [3] | outcome [4] | Potency [5] | outcome [6] | outcome [7] | Potency [8] | Potency [9] | outcome [18] | outcome [10] | outcome [12] | outcome [13] | outcome [14] | Potency [19] | activity change, positive = activation [17] 2.42% [at 42.5 µM] | outcome [15]

O=C(O)CONC(=O)c1ccccc1
inactive: outcome [1] | outcome [2] | Potency [3] | outcome [4] | Potency [5] | outcome [6] | Potency [8] | Potency [9] | outcome [16] | outcome [10] | outcome [11] | outcome [12] | outcome [13] | outcome [14] | outcome [15]

CCCCCCC1(C)CCC(=O)O1 (stereo unspecified)
inactive: outcome [1] | outcome [2] | Potency [3] | outcome [4] | Potency [5] | outcome [6] | outcome [7] | Potency [9] | outcome [16] | outcome [11] | outcome [12] | outcome [13] | outcome [15]

CO[Si](CCCn1c(=O)n(CCC[Si](OC)(OC)OC)c(=O)n(CCC[Si](OC)(OC)OC)c1=O)(OC)OC
inactive: outcome [1] | outcome [2] | Potency [3] | outcome [4] | Potency [5] | outcome [6] | outcome [7] | Potency [8] | Potency [9] | outcome [16] | outcome [11] | outcome [12] | outcome [13] | outcome [15]

CC/C(C)=N\O[Si](C)(O/N=C(\C)CC)O/N=C(\C)CC
inactive: outcome [1] | outcome [2] | Potency [3] | outcome [4] | Potency [5] | outcome [6] | outcome [7] | Potency [8] | Potency [9] | outcome [16] | outcome [10] | outcome [12] | outcome [13] | outcome [15]

Cc1ccccc1C(N)=O
inactive: outcome [1] | outcome [2] | Potency [3] | outcome [4] | Potency [5] | outcome [6] | outcome [7] | Potency [8] | Potency [9] | outcome [16] | outcome [11] | outcome [12] | outcome [13] | outcome [14] | outcome [15]

CC(C)=CCC[C@@](C)(O)[C@H]1CC=C(C)CC1
inactive: outcome [1] | outcome [2] | Potency [3] | outcome [4] | Potency [5] | outcome [6] | Potency [8] | Potency [9] | outcome [16] | outcome [10] | outcome [11] | outcome [12] | outcome [13] | outcome [14] | outcome [15]

CC1=NN(c2ccc(S(=O)(=O)O)cc2)C(=O)C1
inactive: outcome [1] | outcome [2] | Potency [3] | outcome [4] | Potency [5] | outcome [6] | outcome [7] | Potency [8] | Potency [9] | outcome [16] | outcome [10] | outcome [13] | outcome [14] | outcome [15]

CN(C)CCCO[C@@H]1[C@H]2OC(C)(C)O[C@H]2O[C@@H]1C(O)CO (stereo partly specified)
inactive: outcome [1] | outcome [2] | Potency [3] | outcome [4] | Potency [5] | outcome [6] | Potency [8] | Potency [9] | outcome [16] | outcome [18] | outcome [11] | outcome [12] | outcome [14] | Potency [19] | activity change, positive = activation [17] 6.19% [at 42.5 µM] | outcome [15]

CC(CO)(CO)CO
inactive: outcome [1] | outcome [2] | Potency [3] | outcome [4] | Potency [5] | outcome [6] | outcome [7] | Potency [8] | Potency [9] | outcome [16] | outcome [11] | outcome [12] | outcome [13] | outcome [14] | outcome [15]
